Source: PubChem (The Scripps Research Institute Molecular Screening Center)
SRC1 inh = inhibits human SRC1 coactivator. inhibition, % at 3.6 µM. Q15788. HEK293 GAL4-SRC1 luciferase reporter, luminescence. 0.12% of 360,000 active;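 active means inhibition above the campaign mean plus 3 SD, with each screening campaign given its own cutoff, cut at about 60% in these data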
SRC2 inh = inhibits human steroid receptor coactivator 2; inhibition, % at 9 µM; 0.17% of 370,000 active; AID 651957; Q15596; HEK293 GAL4-SRC2 luciferase reporter, luminescence;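 active means inhibition above the mean inhibition of all tested compounds plus 3 SD, set per campaign, cut at about 52% in these data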
COUP-TFII inh = inhibitors of human COUP-TFII (NR2F2). AID 686940. 0.7% of 370,000 active. HEK293T NGFI-A luciferase reporter, luminescence. P24468. inhibition, % at 8.6 µM;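 active means inhibition above a per-plate cutoff, mean inhibition of test wells between control levels plus 3 SD, cut at about 38% in these data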;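 further: cells cotransfected with COUP-TFII expression vector driving the NGFI-A reporter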
SRC3 inh = inhibitors of human steroid receptor coactivator 3 (SRC3) | Q9Y6Q9 | HEK293 GAL4-SRC3 luciferase reporter, luminescence | inhibition, % at 3.6 µM | 0.17% of 360,000 active;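 active means inhibition above a per-campaign cutoff, the mean of all compounds plus 3 SD, cut at about 60% in these data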;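 further: higher means less SRC3-driven luciferase light from the GAL4 reporter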
NR5A2 inv ag = inverse agonists of human LRH-1 (NR5A2) | O00482 | HEK293T StAR-luciferase reporter, LRH-1 transfected, 24 h | inhibition, % at 3.6 µM | 0.13% of 360,000 active | AID 602396;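 active means inhibition above the mean inhibition of all tested compounds plus 3 SD, cut at about 73% in these data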
Gal4-VP16 ctr = inhibits VP16 reporter, flagging COUP-TFII antagonist hits. shares compounds with COUP-TFII inh. HEK293 Gal4-VP16 luciferase reporter, luminescence. inhibition, % at 8.5 µM. 25% of 2,500 active. AID 687007; in the data active means inhibition above about 13%
NR2F2 inh conf = confirmation of human COUP-TFII (NR2F2) inhibitors | inhibition, % at 8.5 µM | shares compounds with COUP-TFII inh | HEK293 NGFI-A luciferase reporter, luminescence | 45% of 2,500 active;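 active means mean inhibition over three repeats above a set limit taken from the earlier primary screen, cut at about 38% in these data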
Hits are given with their value; . = inactive; / = no result given. An excerpt weighted towards active compounds, which were near 0.81% of everything screened.

SMILES	SRC1 inh	SRC2 inh	COUP-TFII inh	SRC3 inh	NR5A2 inv ag	Gal4-VP16 ctr	NR2F2 inh conf
C=CCN1C(=O)[C@@H](CC(=O)NCc2ccc(OC)c(OC)c2)[C@]2(C(=O)OCC)CCCCC/C=C/12	/	.	.	/	/	/	/
Cc1cc(C)n2c(Nc3ccc4c(c3)OCCO4)c(-c3cc4ccccc4o3)nc2n1	/	.	51	/	.	.	.
Cc1nc2ccc(NC(=O)c3ccc(S(=O)(=O)N(C)c4ccccc4)cc3)cc2s1	.	.	49	.	.	.	.
COc1cc2c(cc1OC)C(c1ccc(-c3cc(Cl)ccc3Cl)o1)=NCC2	.	/	/	.	.	/	/
CC(CCN1CCC(C(O)(c2ccccc2)c2ccccc2)CC1)Oc1ccc(C#N)c(F)c1 (centres undefined)	/	.	.	/	/	/	/
O=C(CSc1nnc(-c2ccccc2)n1-c1ccccc1)Nc1ccc(Oc2ccccc2)cc1	/	.	.	/	/	/	/
CCCCOCCCNC(=O)C[C@@H]1C(=O)N(CCc2ccc(Cl)cc2)C2=CCCCC[C@]21C(=O)OC	/	.	.	/	/	/	/
S=C(NCCCc1cnc[nH]1)NCCCN(Cc1ccc(Cl)cc1)c1ccc(Br)cn1	.	.	38	.	94	.	.
O=C(/C=C/c1cccs1)NC(=S)NNC(=O)c1ccccc1O	65	.	60	80	88	21	63
Cc1ccc(S(=O)(=O)N2CCOCC2)cc1C(=O)Nc1ccc(N2CCCCCC2)cc1	.	.	40	.	.	.	.
COc1ccc(CCN(Cc2cccs2)S(=O)(=O)c2ccc(F)cc2)cc1OC	/	.	47	/	/	.	.
CCOC(=O)c1cnc(-n2nc(C)cc2C)nc1NC1CCCC1	.	.	44.3	.	.	.	56.2
Cc1ccc(-n2c(COc3ccccc3)nnc2SCC(=O)Nc2ccc3c(c2)OCO3)cc1	/	.	.	/	/	/	/
CC1Cc2cc(-c3csc(NC(=O)Cc4cccs4)n3)ccc2N1S(C)(=O)=O (centres undefined)	.	.	81.2	63.6	.	.	85.4
CCN1/C(=C/c2cccc[n+]2C)Sc2ccc(OC)cc21	.	.	77	.	.	.	46
C=CCC1(CC=C)CCCN1C(=O)c1cc(COc2cncc(Cl)c2)on1	.	.	48	.	.	.	.
COc1ccc(N2CCN(CCCNC(=O)Cn3c(=O)c4cccn4c4c(C)ccnc43)CC2)cc1	/	/	.	/	/	/	/
Cc1ccc(-c2[nH]c3ccccc3c2SCCNC(=O)c2ccc(S(=O)(=O)N3CCOCC3)cc2)cc1	.	.	47	.	.	.	.
O=C(CNS(=O)(=O)c1ccccc1)N1CCN(c2ncccn2)CC1	/	.	.	/	/	/	/
O=C(Cc1ccc(Cl)cc1)Nc1ccncc1	.	.	40	.	.	.	.
O=C(c1ccccc1)n1ccc2ccc(-c3ccc4ccn(Cc5ccccc5)c4c3)cc21	/	.	.	/	/	/	/
CC1CCC2(CC1)CCN(CCCOC(=O)Nc1cccc(F)c1)C2=O (centres undefined)	/	.	.	/	/	/	/
CCc1nc2ccc(C(=O)Nc3ccc(NC(C)=O)cc3)cn2c1N(C)C(=O)Cc1ccccc1	.	.	53.2	.	.	.	.
COc1ccc(CCc2nnc(CCC(=O)N(C)Cc3ccnc4ccccc34)o2)cc1	.	.	40	.	.	.	.
CCOC(=O)CC[C@H]1CC[C@]2(CCCN(Cc3ccccc3)C2)O1	/	.	.	/	/	/	/
SMILES	SRC1 inh	SRC2 inh	COUP-TFII inh	SRC3 inh	NR5A2 inv ag	Gal4-VP16 ctr	NR2F2 inh conf
COc1cccc2sc3ccc(C#CC4(O)CCCCC4)cc3c(=O)c12	.	.	.	.	.	/	/
Cc1ccc(-c2nc(CS(=O)CC(=O)NCCCN3CCN(Cc4ccccc4)CC3)c(C)o2)cc1 (centres undefined)	.	.	41.1	.	.	.	.
COc1ccc(NC(=O)C2Cc3c(-c4cccc(C(N)=O)c4)ccnc3O2)cc1OC (centres undefined)	.	.	.	.	.	/	/
Cc1cc(C(=O)COC(=O)c2ccccc2Br)c(C)n1CC1CCCO1 (centres undefined)	82	82	90	84	82	85	101
CCCCCCCCNS(=O)(=O)/C=C/c1ccc(OC)cc1CNC(=O)OC(C)(C)C	/	.	.	/	/	/	/
Cc1cc2c([nH]c3ccccc32)c2c1OC(C)(C)C=C2	.	.	.	.	.	/	/
CC(C)(C)CN1CCN(Cc2nc(-c3ccc(F)cc3)cs2)CC1CCO (centres undefined)	.	.	48	.	.	.	.
O=S(=O)(c1ccc(Cl)cc1)N1CCC(O)(CN2CCN(Cc3ccccc3)CC2)CC1	.	.	.	.	.	/	/
COc1cccc(C2=Nn3c(nnc3-c3ccccc3O)SC2)c1	.	.	.	.	.	/	/
COc1ccc(NC(=O)C2Cc3c(-c4ccc5c(c4)OCO5)ccnc3O2)cc1OC (centres undefined)	.	.	66.1	.	.	.	57.3
CCCCCOc1ccc(Br)cc1CSC(=N)N	.	.	65.5	.	.	15.7	47.3
COC(=O)c1ccc(NC(=O)c2nc(S(=O)(=O)Cc3cccc(C)c3)ncc2Cl)cc1	.	59.6	39.6	.	.	45.8	.
O=C(Nc1ccc(N2CCN(c3ncccc3C(F)(F)F)CC2)nc1)c1cccs1	.	.	52	.	.	.	40
COc1ccc(-c2oc3ccc(N4CCOCC4)cc3c2C#CCO)cc1	.	.	71	.	.	.	53
CCCCNC(=O)C1CCCN1C(=O)Nc1cccc(C)c1 (centres undefined)	/	.	.	/	/	/	/
Cc1ccc2c(c1)sc(-c1ccc(N(C)C)cc1)[n+]2C	.	.	57.5	.	.	.	52.9
O=C(COc1ccc(Br)cc1Cl)NC(=S)Nc1ccccn1	.	.	.	.	.	/	/
O=C(NC1=NCCS1)C1COc2ccccc2O1 (centres undefined)	.	57	49	.	.	19	49
Cc1nn(C(C)(C)C)c(C)c1/C=N/OC(=O)Nc1ccc(Cl)c(Cl)c1	.	70	69	79	.	49	84
CC(/C=C1\SC(=O)N(CCCC(=O)O)C1=O)=C\c1ccccc1	.	93	92	.	.	92	100
O=C(CSc1nnc(-c2cccnc2)s1)Nc1ccnc2ccccc12	.	.	65.3	.	.	.	62.4
O=C(NCc1cccnc1)/C(=C/c1ccc(-c2cccc(C(F)(F)F)c2)o1)NC(=O)c1ccccc1	.	.	.	.	.	/	/
Cc1cccc(CC(C)NC(=O)CCc2nnc(-c3ccccc3)o2)n1 (centres undefined)	.	.	.	.	.	/	/
Cc1cc(=O)n(-c2ccc(O)cc2)[nH]1	.	.	42	.	.	.	.
Cc1cc(C(F)(F)F)n(-c2nc(C(=O)NN)cs2)n1	.	.	37.4	.	.	.	.
Cc1csc2ncnc(NCCc3ccccn3)c12	.	.	67.8	.	.	.	48.2
